Here are results for 40 compounds from PubChem BioAssay (NCATS).

Several values for one entry are separate records, joined by “and”; a condition that tells them apart may be missing. Identical values can stand only once. Results filed as inconclusive are left out.

The test in a line: qHTS Assay for Lipid Storage Modulators (AID 1519). The settings on record: Drosophila S3 cells, BODIPY lipid droplet/cell ratio, laser cytometry; measured here: lipid channel max response; cells loaded with oleic acid. In outline: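 Cells seeded at 5,000 per well were treated with compounds over a concentration series and loaded with oleic acid (400 uM, as added). Lipid droplet fluorescence (488 nm excitation, 500-530 nm channel) was read by laser-scanning cytometry and normalized to 20 uM Triacsin C.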
(In general: In qHTS, concentration-response curves come from the screen itself.)
`CC(C)(C#N)O[C@H]1OC(CO)C(O)C(O)C1O` (stereo not given in full): the max response came to 22.9%.
The result for `CC1CC2CC(=O)C3CCCN4CCCC2[C@]34C1` (stereo not given in full) reads 11.3%.
The result for `CC1CC[C@]2(NC1)OC1CC3C4CC=C5CC(O)CC[C@@]5(C)C4CC[C@]3(C)C1C2C` (stereo not given in full) reads 22.2%.
For `CNC(=O)Oc1cccc2c1OC(C)(C)C2`, the max response amounted to 6.59%.
The result for `NC(CO)Cc1ccccc1` (stereo not given) reads 29%; that for `O=C(O)c1nn(Cc2ccc(Cl)c(Cl)c2)c2ccccc12`, 16.9%.
In the case of `CNc1ccccc1C(=O)O` it was 25.4%; in that of `CC(N)C(O)c1ccc(O)c(O)c1` (stereo not given), 23.4% and 5.16%.
The result for `C[C@@]12CC(c3ccoc3)OC(=O)C1CC[C@@]1(C)C2C2C=C[C@@]1(O)C(=O)O2` (stereo not given in full) reads 26.2%.
Turning to `CC(=O)OC1C(=O)[C@]2(C)C(O)CC3OC[C@]3(OC(C)=O)C2[C@@H](OC(=O)c2ccccc2)[C@]2(O)CC(O)C(C)=C1C2(C)C` (stereo not given in full), the max response is 6.64%.
In the case of `Cc1c(O)c(O)cc2c1CC=C1[C@]3(C)CC[C@]4(C)CC[C@@](C)(C(=O)O)CC4[C@]3(C)CC[C@]12C` (stereo not given in full) it was 14.7%; in that of `N#C/C(=C\c1cccc(O)c1)C(=O)O`, 7.48%; in that of `CC(=O)C1CCC2C3CCC4CC(O)CCC4(C)C3CC(O)C12C` (stereo not given), 2.61%.
The result for `COc1cc2c(cc1OC)[C@@H]1C(=O)c3ccc(O)c(CC=C(C)C)c3OC1CO2` (stereo not given in full) reads 25.6%; that for `C[C@@]12CCC3C(CC[C@@H]4CC(O)CC[C@@]34C)C1CCC2O` (stereo not given in full), 26%; that for `CCC(C)C(=O)OC1C(O)C2C(CN3CC(C)CCC3[C@]2(C)O)C2C[C@]34O[C@@]5(O)C(OC(=O)C(C)(O)C(C)O)CCC3(C)C5C(OC(C)=O)C(OC(C)=O)C4[C@@]21O` (stereo not given in full), 35.3%.
The result for `N#CC(O[C@@H]1OC(COC2OC(CO)C(O)C(O)[C@@H]2O)C(O)C(O)C1O)c1ccccc1` (stereo not given in full) reads 5.27%; that for `CCN1C[C@@]2(OC(=O)c3ccccc3NC(C)=O)CCC(OC)[C@@]34C5CC6C(OC)C[C@@](O)(C(CC23)[C@@H]14)C5(O)C6OC` (stereo not given in full), 17%; that for `CCOC(=O)C1C(C=C(C)C)C1(C)C` (stereo not given), 3.02%.
`FC(F)(F)c1cccc(N2CCNCC2)c1`: the max response was -3.82%.
In the case of `CC(N)[C@@H](O)c1ccccc1` (stereo not given in full) it was 28.2%; in that of `CC1C(=O)OC2C(O)C34C5OC(=O)[C@@]3(OC3OC(=O)[C@H](O)[C@]34C(C(C)(C)C)C5O)[C@]12O` (stereo not given in full), 14.3%.
As to `CC(=O)OC1CC[C@]2(C)C(CCC3C2CC[C@]2(C)C(C4=CC(=O)OC4)C(OC(C)=O)CC32O)C1` (stereo not given in full), the max response was 14.6%.
The result for `C[C@]12CCC3C(C=CC4=CC(=O)CC[C@]43C)C1CC[C@]2(O)CCC(=O)O` (stereo not given in full) reads 34.1%; that for `CC1C(=O)OC2CCN3CC=C(COC(=O)[C@](C)(O)[C@]1(C)O)C23` (stereo not given in full), 4.32%.
The result for `C/C=C(/C)C(=O)OC1CC[C@]2(C)C3CCC4[C@]5(O)CC(O)[C@]6(O)C(CN7CC(C)CCC7[C@]6(C)O)[C@]5(O)C[C@@]42O[C@]13O` (stereo not given in full) reads 12.3%.
In the case of `CC1O[C@@H](OC2CC[C@@]3(C=O)C4CC[C@]5(C)C(C6=CC(=O)OC6)CC[C@@]5(O)C4CC[C@]3(O)C2)C(O)C(O)C1O` (stereo not given in full) it was 4.22%; in that of `COc1ccc(/C=C/c2cc(O)cc(O)c2)cc1`, 6.07%.
Turning to `CNC(Cc1c[nH]c2ccccc12)C(=O)O` (stereo not given), the max response stood at 20.5%.
In the case of `COC1C(O)C(C)O[C@H](OC2CC[C@@]3(C=O)C4CC[C@]5(C)C(C6=CC(=O)OC6)CC[C@@]5(O)C4CC[C@@H]3C2)C1O` (stereo not given in full) it was 24.5%.
In the case of `O=C(NC(=O)c1ccccc1Cl)Nc1ccc(OC(F)(F)F)cc1` it was 9.8%.
In the case of `CC(=O)OC1CC(OC(C)=O)[C@]2(C)C(CC(OC(C)=O)[C@]3(C)C2CC[C@@]2(C)C(c4ccoc4)C[C@H]4O[C@]432)C1(C)C` (stereo not given in full) it was 19.4%.
With `CCC(N)C(O)c1ccc(O)c(O)c1` (stereo not given), the max response is 16.7%.
As to `CC(=O)C1CC[C@H]2C3CC[C@@H]4CC(O)CC[C@@]4(C)C3CC[C@]12C` (stereo not given in full), the max response worked out at 25.9%.
In the case of `O=C(O)CCC1NCC2CC1CN1CCCCC21` (stereo not given) it was 5.45%; in that of `CC1(C)N([O-])[N+](=O)C1(C)Br` (stereo not given), -5.74%; in that of `COc1cc2c3cc1Oc1c(OC)c(OC)cc4c1C(Cc1cccc(c1)Oc1ccc(c(O)c1)CC3N(C)CC2)N(C)CC4` (stereo not given), 22.7%.
In the case of `COC[C@]12CN(C=O)C3C4C(OC)C1[C@@]3(C1CC3(O)C(OC)C(O)C4(OC(C)=O)C1C3OC(=O)c1ccccc1)[C@@H](OC)CC2O` (stereo not given in full) it was -7.99%; in that of `COc1cc2c(c(OC)c1OC)-c1ccc(O)c(=O)cc1C(NC(C)=O)CC2` (stereo not given), 36.3%.
As to `CN1C2CC3CC1C(O3)C2O` (stereo not given), the max response was -5.52%.
